Test results taken from the supplement of paper PMC13392028.
In all, about 4,100 sequences were measured (“RBNS R-value (6-mer enrichment in protein-bound RNA vs input library)”: median about 0.96, highest 2% from about 2.4 on). The sample as a whole holds a higher share of the highest values than the screen did.

Tested on: PyIESI-1 RRM domain (Plasmodium yoelii PY17X_0911200 aa 795-956, GST fusion)
Test: RBNS R-value (6-mer enrichment in protein-bound RNA vs input library) (ratio); higher = stronger binding preference; the methods of the paper give 50 / 100 / 500 nM protein instead
Procedure: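 RNA Bind-n-Seq: recombinant GST-tagged IESI-1 RRM domain was incubated at room temperature with a random 40-nt in vitro transcribed RNA library at 250, 500 or 1000 nM protein. Bound RNA was pulled down on glutathione beads and sequenced. R-value is the enrichment of each 6-mer in the bound RNA relative to the input library. Each 6-mer sits inside the random 40-mer context, not as an isolated oligo. Values are replicate 1 only.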

Row | Sequence | RBNS R-value (protein concentration: 250 nM) | RBNS R-value (protein concentration: 500 nM) | RBNS R-value (protein concentration: 1000 nM)
1 | UGAUCU | 2.74 | 2.75 | 2.93
2 | GUUGAC | 1.02 | 1.02 | 1.01
3 | GCGGGC | 1.09 | 1.09 | 1.07
4 | AAUGUA | 0.646 | 0.662 | 0.639
5 | ACGAUA | 1.21 | 1.3 | 1.37
6 | AUGAGC | 1.51 | 1.48 | 1.49
7 | AUUGAU | 5.75 | 5.29 | 5.52
8 | UCUGUU | 0.847 | 0.911 | 0.878
9 | AUUUAC | 0.935 | 0.952 | 0.963
10 | CGAUGG | 2.05 | 1.98 | 2
11 | UUUGAA | 1.15 | 1.15 | 1.13
12 | UACGGA | 0.876 | 0.89 | 0.885
13 | CAUUUU | 0.849 | 0.886 | 0.903
14 | GACAUG | 1.52 | 1.48 | 1.5
15 | CCUGAA | 1.23 | 1.24 | 1.23
16 | UAUGCA | 0.689 | 0.714 | 0.705
17 | GGAGUU | 0.958 | 0.98 | 0.948
18 | CAUGAA | 0.887 | 0.913 | 0.901
19 | CCGAUA | 1.32 | 1.36 | 1.43
20 | UCGAUC | 1.05 | 1.07 | 1.11
21 | GUAAGU | 0.66 | 0.682 | 0.638
22 | ACACUC | 1.07 | 1.05 | 1.07
23 | AAAUGA | 2.48 | 2.3 | 2.4
24 | GAUUGA | 3.24 | 3.03 | 3.05

Row | Sequence | RBNS R-value (protein concentration: 250 nM) | RBNS R-value (protein concentration: 500 nM) | RBNS R-value (protein concentration: 1000 nM)
25 | UGAUUC | 6.24 | 5.67 | 5.91
26 | GAUGUU | 2.92 | 2.8 | 2.87
27 | ACAUCG | 0.752 | 0.777 | 0.749
28 | GCGACC | 1.08 | 1.08 | 1.09
29 | UCUCAA | 0.805 | 0.835 | 0.84
30 | GUGGCC | 0.987 | 0.981 | 0.976
31 | CCGAUU | 2.3 | 2.23 | 2.34
32 | AUUAAC | 0.87 | 0.859 | 0.881
33 | GCGUCG | 0.809 | 0.784 | 0.765
34 | CAUUUC | 0.888 | 0.94 | 1
35 | GAUUUG | 4.2 | 3.81 | 3.78
36 | GUGGAG | 0.967 | 0.977 | 0.96
37 | CGGAGC | 1.02 | 1.01 | 1
38 | CUAUUU | 0.653 | 0.681 | 0.664
39 | GCUGAC | 1.21 | 1.23 | 1.23
40 | GUGUUC | 0.821 | 0.855 | 0.82
41 | UUUGAC | 1.48 | 1.47 | 1.5
42 | ACUGAC | 1.18 | 1.16 | 1.18
43 | GAUGAA | 4.07 | 3.66 | 3.68
44 | AUUCGG | 1.21 | 1.23 | 1.22
45 | UCUGGC | 1.18 | 1.18 | 1.17
46 | CUUGAC | 1.61 | 1.59 | 1.61
47 | GACUCG | 1.11 | 1.13 | 1.07
48 | UCUGAC | 1.13 | 1.12 | 1.13
